Reference: PubChem BioAssay AID1159580 (chemical genetic matrix, 2015)
The campaign covered roughly 5,500 compounds. About 2,000 (36%) were called active. Inconclusive results (about 18%) are left out. No stated cut-off is given here; in the data, active means normalized growth mostly below about 0.91 (no sharp cut-off); inconclusive means no clear call, values can overlap the other calls; inactive means mostly above about 0.92. Some of the results follow.

Test: chemical genetic growth profiling, strain panel (AID 1159580);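 further: tested at 20 µM; growth read once vehicle control cultures reached saturation at 30 °C; 1 = growth at the plate median or of vehicle wells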
Conditions: growth OD
[1] = S. cerevisiae deletion strains, locus YDL101C, strain DUN1, stronger effect = lower value
[2] = S. cerevisiae deletion strains, locus YHR030C, strain SLT2, stronger effect = lower value

Measured: normalized growth

Cn1c(=O)c(-c2ccccc2)c(O)c2ccccc21
inactive: S. cerevisiae deletion strains, locus YDR150W, strain NUM1, stronger effect = lower value 0.825 | S. cerevisiae deletion strains, locus YEL061C, strain CIN8, stronger effect = lower value 0.921 | S. cerevisiae deletion strains, locus YGR229C, strain SMI1, stronger effect = lower value 0.953 | S. cerevisiae deletion strains, locus YHR087W, strain rtc3, stronger effect = lower value 0.99 | S. cerevisiae deletion strains, locus YKL190W, strain CNB1, stronger effect = lower value 0.942 | S. cerevisiae deletion strains, locus YML094W, strain GIM5, stronger effect = lower value 0.968 | S. cerevisiae deletion strains, locus YMR307W, strain GAS1, stronger effect = lower value 0.767 | S. cerevisiae deletion strains, locus YNL298W, strain CLA4 (second series), stronger effect = lower value 0.84 | S. cerevisiae deletion strains, locus YOL006C, strain TOP1, stronger effect = lower value 0.881 | S. cerevisiae deletion strains, locus YPL055C, strain LGE1, stronger effect = lower value 0.907
active: S. cerevisiae deletion strains, locus YAL013W, strain DEP1, stronger effect = lower value 0.868 | S. cerevisiae deletion strains, locus YBR229C, strain ROT2, stronger effect = lower value 0.887 | [1] 0.636 | S. cerevisiae deletion strains, locus YGR078C, strain PAC10, stronger effect = lower value 0.871 | [2] 0.533 | S. cerevisiae deletion strains, locus YJL187C, strain SWE1, stronger effect = lower value 0.826 | S. cerevisiae deletion strains, locus YJR043C, strain POL32, stronger effect = lower value 0.842 | S. cerevisiae deletion strains, locus YJR075W, strain HOC1, stronger effect = lower value 0.881 | S. cerevisiae deletion strains, locus YLR039C, strain RIC1, stronger effect = lower value 0.75 | S. cerevisiae deletion strains, locus YLR058C, strain SHM2 (second series), stronger effect = lower value 0.926 | S. cerevisiae deletion strains, locus YLR085C, strain ARP6, stronger effect = lower value 0.438 | S. cerevisiae deletion strains, locus YLR262C, strain YPT6, stronger effect = lower value 0.81 | S. cerevisiae deletion strains, locus YMR219W, strain ESC1, stronger effect = lower value 0.945 | S. cerevisiae deletion strains, locus YMR263W, strain SAP30, stronger effect = lower value 0.898 | S. cerevisiae deletion strains, locus YNL153C, strain GIM3, stronger effect = lower value 0.878 | S. cerevisiae deletion strains, locus YNL322C, strain KRE1, stronger effect = lower value 0.932 | S. cerevisiae deletion strains, locus YNR030W, strain Alg12, stronger effect = lower value 0.837 | S. cerevisiae deletion strains, locus YPL241C, strain CIN2, stronger effect = lower value 0.816 | S. cerevisiae deletion strains, locus YPR135W, strain CTF4, stronger effect = lower value 0.442 | S. cerevisiae strains, strain wild type, stronger effect = lower value 0.9

O=c1c(-c2ccccc2)c(O)c2cccc3c4ccccc4n1c23
active: S. cerevisiae deletion strains, locus YAR019C, strain CDC15, stronger effect = lower value 0.117 | S. cerevisiae deletion strains, locus YBL105C, strain PKC1, stronger effect = lower value 0.121 | S. cerevisiae deletion strains, locus YBR135W, strain CKS1, stronger effect = lower value 0.13 | S. cerevisiae deletion strains, locus YBR136W, strain MEC1, stronger effect = lower value 0.148 | S. cerevisiae deletion strains, locus YBR160W, strain CDC28, stronger effect = lower value 0.215 | S. cerevisiae deletion strains, locus YDL017W, strain CDC7, stronger effect = lower value 0.154 | S. cerevisiae deletion strains, locus YDL028C, strain MPS1, stronger effect = lower value 0.142 | [1] 0.226 | S. cerevisiae deletion strains, locus YDL108W, strain KIN28, stronger effect = lower value 0.247 | S. cerevisiae deletion strains, locus YDL132W, strain cdc53, stronger effect = lower value 0.167 | S. cerevisiae deletion strains, locus YDL214C, strain PRR2, stronger effect = lower value 0.0962 | S. cerevisiae deletion strains, locus YDR052C, strain DBF4, stronger effect = lower value 0.344 | S. cerevisiae deletion strains, locus YDR054C, strain cdc34, stronger effect = lower value 0.128 | S. cerevisiae deletion strains, locus YDR226W, strain ADK1, stronger effect = lower value 0.523 | S. cerevisiae deletion strains, locus YDR477W, strain SNF1, stronger effect = lower value 0.134 | S. cerevisiae deletion strains, locus YER123W, strain YCK3, stronger effect = lower value 0.113 | S. cerevisiae deletion strains, locus YER133W, strain GLC7, stronger effect = lower value 0.105 | S. cerevisiae deletion strains, locus YFL009W, strain cdc4, stronger effect = lower value 0.14 | S. cerevisiae deletion strains, locus YFL029C, strain CAK1, stronger effect = lower value 0.115 | S. cerevisiae deletion strains, locus YFR003C, strain YPI1, stronger effect = lower value 0.12 | S. cerevisiae deletion strains, locus YFR019W, strain FAB1, stronger effect = lower value 0.118 | S. cerevisiae deletion strains, locus YFR028C, strain CDC14, stronger effect = lower value 0.145 | S. cerevisiae deletion strains, locus YGR040W, strain KSS1, stronger effect = lower value 0.124 | S. cerevisiae deletion strains, locus YGR052W, strain FMP48, stronger effect = lower value 0.13 | S. cerevisiae deletion strains, locus YGR092W, strain DBF2, stronger effect = lower value 0.11 | [2] 0.149 | S. cerevisiae deletion strains, locus YHR079C, strain IRE1, stronger effect = lower value 0.143 | S. cerevisiae deletion strains, locus YHR082C, strain KSP1, stronger effect = lower value 0.157 | S. cerevisiae deletion strains, locus YHR205W, strain SCH9, stronger effect = lower value 0.0087 | S. cerevisiae deletion strains, locus YIL147C, strain SLN1, stronger effect = lower value 0.123 | S. cerevisiae deletion strains, locus YJL095W, strain BCK1, stronger effect = lower value 0.141 | S. cerevisiae deletion strains, locus YJL128C, strain PBS2, stronger effect = lower value 0.133 | S. cerevisiae deletion strains, locus YJL157C, strain FAR1, stronger effect = lower value 0.0913 | S. cerevisiae deletion strains, locus YJR016C, strain ILV3, stronger effect = lower value 0.168 | S. cerevisiae deletion strains, locus YJR066W, strain TOR1 (second series), stronger effect = lower value 0.131 | S. cerevisiae deletion strains, locus YJR066W, strain TOR1, stronger effect = lower value 0.135 | S. cerevisiae deletion strains, locus YKL048C, strain ELM1, stronger effect = lower value 0.122 | S. cerevisiae deletion strains, locus YKL067W, strain YNK1, stronger effect = lower value 0.0882 | S. cerevisiae deletion strains, locus YKL101W, strain HSL1, stronger effect = lower value 0.113 | S. cerevisiae deletion strains, locus YKL193C, strain SDS22, stronger effect = lower value 0.139 | S. cerevisiae deletion strains, locus YKL203C, strain TOR2, stronger effect = lower value 0.146 | S. cerevisiae deletion strains, locus YLR113W, strain HOG1, stronger effect = lower value 0.185 | S. cerevisiae deletion strains, locus YLR133W, strain CKI1, stronger effect = lower value 0.106 | S. cerevisiae deletion strains, locus YLR403W, strain SFP1, stronger effect = lower value 0.00673 | S. cerevisiae deletion strains, locus YML070W, strain DAK1, stronger effect = lower value 0.0964 | S. cerevisiae deletion strains, locus YMR001C, strain CDC5, stronger effect = lower value 0.119 | S. cerevisiae deletion strains, locus YMR205C, strain PFK2 (second series), stronger effect = lower value 0.1 | S. cerevisiae deletion strains, locus YMR277W, strain FCP1, stronger effect = lower value 0.165 | S. cerevisiae deletion strains, locus YNL006W, strain LST8, stronger effect = lower value 0.11 | S. cerevisiae deletion strains, locus YNL020C, strain ARK1, stronger effect = lower value 0.115 | S. cerevisiae deletion strains, locus YNL161W, strain CBK1, stronger effect = lower value 0.133 | S. cerevisiae deletion strains, locus YNL183C, strain NPR1, stronger effect = lower value 0.161 | S. cerevisiae deletion strains, locus YNL207W, strain RIO2, stronger effect = lower value 0.131 | S. cerevisiae deletion strains, locus YNL222W, strain SSU72, stronger effect = lower value 0.11 | S. cerevisiae deletion strains, locus YNL307C, strain MCK1 (second series), stronger effect = lower value 0.118 | S. cerevisiae deletion strains, locus YOL078W, strain AVO1, stronger effect = lower value 0.123 | S. cerevisiae deletion strains, locus YOL136C, strain PFK27, stronger effect = lower value 0.106 | S. cerevisiae deletion strains, locus YOR061W, strain CKA2, stronger effect = lower value 0.0936 | S. cerevisiae deletion strains, locus YOR119C, strain RIO1, stronger effect = lower value 0.146 | S. cerevisiae deletion strains, locus YOR231W, strain MKK1, stronger effect = lower value 0.122 | S. cerevisiae deletion strains, locus YOR329C, strain SCD5, stronger effect = lower value 0.12 | S. cerevisiae deletion strains, locus YPL031C, strain PHO85, stronger effect = lower value 0.124 | S. cerevisiae deletion strains, locus YPL153C, strain RAD53, stronger effect = lower value 0.109 | S. cerevisiae deletion strains, locus YPL204W, strain HRR25, stronger effect = lower value 0.126 | S. cerevisiae deletion strains, locus YPL209C, strain IPL1, stronger effect = lower value 0.129 | S. cerevisiae deletion strains, locus YPL256C, strain CLN2, stronger effect = lower value 0.15 | S. cerevisiae deletion strains, locus YPR025C, strain CCL1, stronger effect = lower value 0.149 | S. cerevisiae deletion strains, locus YPR106W, strain ISR1, stronger effect = lower value 0.141 | S. cerevisiae deletion strains, locus YPR111W, strain DBF20, stronger effect = lower value 0.147 | S. cerevisiae deletion strains, strain NNK1, stronger effect = lower value 0.114 | S. cerevisiae deletion strains, strain TSCII, stronger effect = lower value 0.112
